Assay results from PubChem BioAssay (NCATS).
Records with an inconclusive call do not appear. Unless noted, the call rests on the fitted dose curve; in most records, active means well fitted curve in either direction with a large enough effect (not every such curve was filed as active); inconclusive means small, poorly fitted or top-dose-only effect, or another doubt; inactive means flat fitted curve, though single readings scatter.

Experiments:
[1] = AP1 Signaling Pathway (AID 357); settings: ME-180 AP-1-bla reporter, EGF-induced, beta-lactamase ratio, 5 h; at 17.2 µM (top of the series) unless noted;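 further: ME-180 reporter cells stimulated with EGF at its EC50 level; on the % scale 0 is the no-effect control and ±100 the full control effect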
In short: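 Read-out was the 460nm/530nm emission ratio (excitation 405nm) after CCF4 loading for 2.5 hours at room temperature. Cells carried an AP-1-driven beta-lactamase reporter, were stimulated with EC50 EGF plus compound for 5 hours, and AC50 values came from titrations.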

[2] = NFAT Signaling Pathway (AID 444); settings: Jurkat NFAT-bla M1, carbachol, beta-lactamase ratio, 5 h; at 17.2 µM (top of the series) unless noted;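 further: carbachol stimulus at about its EC50 of 1 µM final; on the % scale 0 is the no-effect control and ±100 the full control effect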
In short: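 Jurkat cells with NFAT-driven β-lactamase reporter and co-expressed M1 receptor, stimulated with carbachol (final 1 uM, ~EC50), compound titration, 5 h at 37 °C. CCF4 loaded 1 h at RT; 460/530 nm ratio gave %activity and AC50.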

[3] = Stat Signaling Pathway (AID 446); settings: ME-180 (cervical carcinoma) SIE beta-lactamase reporter, IL-6 stimulated, 5 h; at 17.2 µM (top of the series) unless noted;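 further: ME-180 cervical cancer cells given 40 pM IL-6 alongside compound; SIE-controlled beta-lactamase reporter measured as 460/530 nm FRET emission ratio; on the % scale 0 is the no-effect control and ±100 the full control effect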
In short: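 Compound effects on IL-6-induced STAT reporter activity were measured in ME-180 cells. After overnight culture, cells were co-treated with 40 pM IL-6 for 5 hrs before beta-lactamase substrate loading at room temperature.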

[4] = target: Glucocorticoid receptor (Homo sapiens) (UniProt P04150); experiment: GR-GFP Redistribution (AID 450;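 active means compounds whose dose series gives a full or clear partial fitted curve of increased nuclear translocation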; further: potency means the concentration at half of the fitted maximal effect)
Sequence of Glucocorticoid receptor (Homo sapiens) (P04150 whole entry, looked up): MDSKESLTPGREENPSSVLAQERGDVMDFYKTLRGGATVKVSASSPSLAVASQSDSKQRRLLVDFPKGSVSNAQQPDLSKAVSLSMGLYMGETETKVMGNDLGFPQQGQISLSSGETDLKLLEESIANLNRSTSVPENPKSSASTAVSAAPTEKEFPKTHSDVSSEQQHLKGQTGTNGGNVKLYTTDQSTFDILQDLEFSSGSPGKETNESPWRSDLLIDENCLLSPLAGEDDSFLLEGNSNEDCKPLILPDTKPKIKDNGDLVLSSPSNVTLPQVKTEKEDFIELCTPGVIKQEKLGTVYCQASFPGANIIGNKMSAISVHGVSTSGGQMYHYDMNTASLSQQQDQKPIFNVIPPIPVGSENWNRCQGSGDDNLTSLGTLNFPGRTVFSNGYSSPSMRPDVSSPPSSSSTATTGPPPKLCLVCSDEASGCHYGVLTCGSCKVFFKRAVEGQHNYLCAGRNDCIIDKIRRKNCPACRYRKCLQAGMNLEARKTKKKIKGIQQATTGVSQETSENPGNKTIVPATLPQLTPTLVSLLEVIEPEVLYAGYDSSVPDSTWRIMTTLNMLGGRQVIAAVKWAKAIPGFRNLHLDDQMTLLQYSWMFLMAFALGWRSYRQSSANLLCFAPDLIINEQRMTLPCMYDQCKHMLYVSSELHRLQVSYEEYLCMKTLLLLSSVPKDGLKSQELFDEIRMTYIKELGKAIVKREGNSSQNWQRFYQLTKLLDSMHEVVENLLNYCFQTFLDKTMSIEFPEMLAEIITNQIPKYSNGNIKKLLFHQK

CCOC(=O)c1cc2c(=O)n3ccccc3nc2n(Cc2ccccc2Cl)c1=N
inactive: activity change, negative = inhibition [1] -18.6% | activity change, negative = inhibition [2] 1.14% | activity, negative = inhibition [3] 2.43% | Potency [4] > 20.6 µM

O=CN1CCN(C(=O)CN2C(=O)c3ccccc3C2=O)CC1
inactive: activity change, negative = inhibition [1] 10.2% | activity change, negative = inhibition [2] 11.9% | activity, negative = inhibition [3] 6.47% | Potency [4] > 20.6 µM

CSc1nc2[nH]c3c(c2c2nncn12)CC(C)(C)OC3
inactive: activity change, negative = inhibition [1] -4.3% | activity change, negative = inhibition [2] -1.24% | activity, negative = inhibition [3] 7.21% | Potency [4] > 20.6 µM

O=C1C(=O)N(CCN2CCOCC2)C(c2ccccn2)/C1=C(/O)c1ccc(F)cc1 (centres undefined)
inactive: activity change, negative = inhibition [1] 10.4% | activity change, negative = inhibition [2] 21.3% | activity, negative = inhibition [3] -1.73% | Potency [4] > 20.6 µM

O=C(CN1C2=NCCN2c2ccccc21)N1CCOCC1
inactive: activity change, negative = inhibition [1] 5.86% | activity change, negative = inhibition [2] -2.85% | activity, negative = inhibition [3] 8.05% | Potency [4] > 20.6 µM

O=C(CSc1nc2ccccc2s1)Nn1cnnc1
inactive: activity change, negative = inhibition [1] 3.59% | activity change, negative = inhibition [2] 2.13% | activity, negative = inhibition [3] 5.58% | Potency [4] > 20.6 µM

C=CCNc1sc(C(=O)C2CC2)c(N)c1C#N
inactive: activity change, negative = inhibition [1] -5.75% | activity change, negative = inhibition [2] 4.81% | activity, negative = inhibition [3] -6.27% | Potency [4] > 20.6 µM

COc1ccc(C2=CC(c3cccc(OC)c3)n3nnnc3N2)cc1 (centres undefined)
inactive: activity change, negative = inhibition [1] -24.4% | activity change, negative = inhibition [2] 1.4% | activity, negative = inhibition [3] -2.84% | Potency [4] > 20.6 µM

CSc1nc(N)nc(SCC(=O)CC(=O)OC(C)C)c1C#N
inactive: activity change, negative = inhibition [1] -2.75% | activity change, negative = inhibition [2] 5.87% | activity, negative = inhibition [3] -1.28% | Potency [4] > 20.6 µM

O=C(O)c1ccnc(C(=O)O)c1
inactive: activity change, negative = inhibition [1] 8.01% | activity change, negative = inhibition [2] 0.361% | activity, negative = inhibition [3] 10.5% | Potency [4] > 20.6 µM

CCOc1ccc(Cc2nc(N)nc(N)n2)cc1
inactive: activity change, negative = inhibition [1] -3.76% | activity change, negative = inhibition [2] 6.51% | activity, negative = inhibition [3] 8.67% | Potency [4] > 20.6 µM

Nc1c(C(=O)NCc2ccco2)sc2nc(N3CCOCC3)c3c(c12)CCCC3
inactive: activity change, negative = inhibition [1] -27.5% | activity change, negative = inhibition [2] 16.8% | activity, negative = inhibition [3] -13.4% | Potency [4] > 20.6 µM

CCCCC(C(=O)O)C(C)CC(=O)Nc1cccc(C(=O)O)c1 (centres undefined)
inactive: activity change, negative = inhibition [1] 5.92% | activity change, negative = inhibition [2] -0.782% | activity, negative = inhibition [3] 12.4% | Potency [4] > 20.6 µM

CCNc1sc(C(=O)c2cccs2)c(N)c1C#N
inactive: activity change, negative = inhibition [1] -8.55% | activity change, negative = inhibition [2] 20.9% | activity, negative = inhibition [3] -7.29% | Potency [4] > 20.6 µM

N#Cc1nc(COc2ccc(Br)cc2)oc1NCCN1CCOCC1
inactive: activity change, negative = inhibition [1] -17.9% | activity change, negative = inhibition [2] 10.5% | activity, negative = inhibition [3] 1.36% | Potency [4] > 20.6 µM

Cc1ccc(N(CC(=O)O)C2SC(=O)NC2=O)cc1 (centres undefined)
inactive: activity change, negative = inhibition [1] 12.3% | activity change, negative = inhibition [2] 0.868% | activity, negative = inhibition [3] 6.57% | Potency [4] > 20.6 µM

CCOC(=O)c1ccc(CC2S/C(=C(\C#N)C(C)=O)NC2=O)cc1 (centres undefined)
inactive: activity change, negative = inhibition [1] -24.1% | activity change, negative = inhibition [2] 13.3% | activity, negative = inhibition [3] -21.4% | Potency [4] > 20.6 µM

CCOC(=O)C1=C(C)N=C2SC(C)C(=O)N2C1c1ccc(OC(C)=O)c(OC)c1 (centres undefined)
inactive: activity change, negative = inhibition [1] -14.1% | activity change, negative = inhibition [2] 10.3% | activity, negative = inhibition [3] -17.1% | Potency [4] > 20.6 µM

CCSc1nnc(N(CCC#N)CCC#N)s1
inactive: activity change, negative = inhibition [1] 8.14% | activity change, negative = inhibition [2] -7.48% | activity, negative = inhibition [3] -1.67% | Potency [4] > 20.6 µM

COC(=O)c1cc(S(=O)(=O)N2CCOCC2)c(N2CCOCC2)cc1N1CCOCC1
inactive: activity change, negative = inhibition [1] -1.61% | activity change, negative = inhibition [2] 5.16% | activity, negative = inhibition [3] 5.81% | Potency [4] > 20.6 µM

COc1ccc2cnn(-c3ccccc3C)c(=O)c2c1OC
inactive: activity change, negative = inhibition [1] 10.7% | activity change, negative = inhibition [2] -6.03% | activity, negative = inhibition [3] 24.1% | Potency [4] > 20.6 µM

CC(=O)c1cc(C#N)c(SCc2ccncc2)nc1C
inactive: activity change, negative = inhibition [1] -9.02% | activity change, negative = inhibition [2] -4.04% | activity, negative = inhibition [3] -3.61% | Potency [4] > 20.6 µM

COc1cccc(OC)c1-c1nn2c(-c3ccco3)nnc2s1
inactive: activity change, negative = inhibition [1] -10.9% | activity change, negative = inhibition [2] -8.25% | activity, negative = inhibition [3] -4.43% | Potency [4] > 20.6 µM

Cc1cc2ccccc2cc(C)c1=O
inactive: activity change, negative = inhibition [1] 9.45% | activity change, negative = inhibition [2] -28.3% | activity, negative = inhibition [3] -25.4% | Potency [4] > 20.6 µM

CCC1=Nc2ccccc2NC2=C1C(=O)CCC2
inactive: activity change, negative = inhibition [1] 16.1% | activity change, negative = inhibition [2] -0.948% | activity, negative = inhibition [3] -3.13% | Potency [4] > 20.6 µM

COc1ccc(OC)c(C2=Nn3c(nnc3-c3ccco3)SC2)c1
inactive: activity change, negative = inhibition [1] -13.7% | activity change, negative = inhibition [2] 24.6% | activity, negative = inhibition [3] -6.07% | Potency [4] > 20.6 µM
